Where “and” joins values, the source holds several entries; their conditions need not be identical. Equal entries are not always repeated. Hit rate of the full screen: of about 5,500 compounds, about 2,000 (36%) were called active. Inconclusive results (about 18%) are left out. No stated cut-off is given here; in the data, active means normalized growth mostly below about 0.91 (no sharp cut-off); inconclusive means no clear call, values can overlap the other calls; inactive means mostly above about 0.92. The list shows a part of the results.
Assay: chemical genetic growth profiling, strain panel (AID 1159580);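 further: tested at 20 µM; growth read once vehicle control cultures reached saturation at 30 °C; 1 = growth at the plate median or of vehicle wells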
Settings: S. cerevisiae deletion strains, growth OD

Measured: normalized growth

CCN(CCO)CCCC(C)Nc1ccnc2cc(Cl)ccc12 (configuration not stated)
inactive: locus YAL013W, strain DEP1, stronger effect = lower value 1.01 | locus YAL021C, strain ccr4, stronger effect = lower value 1.03 | locus YAL026C, strain drs2, stronger effect = lower value 1 | locus YAL030W, strain snc1, stronger effect = lower value 0.997 | locus YBL061C, strain skt5, stronger effect = lower value 1 | locus YBR009C, strain hhf1, stronger effect = lower value 1.01 | locus YBR021W, strain FUR4, stronger effect = lower value 1 | locus YBR023C, strain chs3, stronger effect = lower value 0.998 | locus YBR171W, strain sec66, stronger effect = lower value 1.01 | locus YBR229C, strain ROT2, stronger effect = lower value 0.991 | locus YBR231C, strain swc5, stronger effect = lower value 1.01 | locus YBR279W, strain paf1, stronger effect = lower value 1.01 | locus YCL011C, strain gbp2, stronger effect = lower value 1 | locus YCL016C, strain dcc1, stronger effect = lower value 1 | locus YCL029C, strain bik1, stronger effect = lower value 1.01 | locus YCL061C, strain MRC1, stronger effect = lower value 0.993 | locus YCL069W, strain vba3, stronger effect = lower value 0.998 | locus YCR088W, strain abp1, stronger effect = lower value 0.997 | locus YDL005C, strain med2, stronger effect = lower value 0.994 | locus YDL035C, strain GPR1, stronger effect = lower value 1.02 | locus YDL040C, strain nat1, stronger effect = lower value 0.999 | locus YDL074C, strain BRE1, stronger effect = lower value 1.01 | locus YDL101C, strain DUN1, stronger effect = lower value 1.02 | locus YDL134C, strain PPH21, stronger effect = lower value 1 | locus YDL185W, strain tfp1, stronger effect = lower value 1.01 | locus YDL192W, strain arf1, stronger effect = lower value 1.01 | locus YDR001C, strain nth1, stronger effect = lower value 1 | locus YDR069C, strain doa4, stronger effect = lower value 1.01 | locus YDR101C, strain arx1, stronger effect = lower value 1.02 | locus YDR137W, strain rgp1, stronger effect = lower value 0.978 | locus YDR150W, strain NUM1, stronger effect = lower value 1.01 | locus YDR159W, strain sac3, stronger effect = lower value 0.999 | locus YDR162C, strain NBP2, stronger effect = lower value 1.01 | locus YDR195W, strain ref2 1 | locus YDR297W, strain sur2, stronger effect = lower value 1.01 | locus YDR318W, strain mcm21, stronger effect = lower value 1.03 | locus YDR334W, strain swr1, stronger effect = lower value 1.01 | locus YDR335W, strain msn5, stronger effect = lower value 0.999 | locus YDR388W, stronger effect = lower value 1.01 | locus YDR392W, strain spt3, stronger effect = lower value 1.03 | locus YDR502C, strain sam2, stronger effect = lower value 1.02 | locus YEL003W, strain gim4, stronger effect = lower value 1 | locus YEL037C, strain rad23, stronger effect = lower value 1.01 | locus YEL061C, strain CIN8 (second series), stronger effect = lower value 1.01 | locus YEL061C, strain CIN8, stronger effect = lower value 1.01 | locus YER015W, strain faa2, stronger effect = lower value 1.01 | locus YER016W, strain bim1, stronger effect = lower value 1 | locus YER110C, stronger effect = lower value 1.01 | locus YER111C, strain swi4, stronger effect = lower value 1 | locus YER155C, strain BEM2 (second series), stronger effect = lower value 1 | locus YER155C, strain BEM2, stronger effect = lower value 1.01 | locus YER167W, strain BCK2, stronger effect = lower value 1.01 | locus YFR010W, strain ubp6, stronger effect = lower value 1.01 | locus YGL078C, strain dbp3, stronger effect = lower value 1.02 | locus YGL086W, strain mad1, stronger effect = lower value 1.02 | locus YGL167C, strain pmr1, stronger effect = lower value 0.994 | locus YGL173C, strain kem1, stronger effect = lower value 0.996 | locus YGL227W, strain vid30, stronger effect = lower value 0.997 | locus YGL240W, strain doc1, stronger effect = lower value 1.01 | locus YGL248W, strain PDE1, stronger effect = lower value 0.993 | locus YGL253W, strain hxk2, stronger effect = lower value 0.999 | locus YGR078C, strain PAC10, stronger effect = lower value 1.03 | locus YGR135W, strain pre9, stronger effect = lower value 1.01 | locus YGR229C, strain SMI1, stronger effect = lower value 1.03 | locus YGR252W, strain gcn5, stronger effect = lower value 1.21 | locus YHR013C, strain ard1, stronger effect = lower value 1 | locus YHR027C, strain rpn1, stronger effect = lower value 0.988 | locus YHR030C, strain SLT2, stronger effect = lower value 1.01 and 0.985 | locus YHR079C, strain IRE1 (second series), stronger effect = lower value 1.01 | locus YHR079C, strain IRE1, stronger effect = lower value 0.99 | locus YHR094C, strain hxt1, stronger effect = lower value 1.01 | locus YHR129C, strain ARP1, stronger effect = lower value 1.01 | locus YHR142W, strain chs7, stronger effect = lower value 1 | locus YHR200W, strain rpn10, stronger effect = lower value 1.02 | locus YIL066C, strain RNR3, stronger effect = lower value 1.03 | locus YIL073C, strain SPO22, stronger effect = lower value 1.05 | locus YIL125W, strain kgd1, stronger effect = lower value 1 | locus YIR030C, strain dcg1, stronger effect = lower value 1.01 | locus YJL092W, strain hpr5, stronger effect = lower value 0.998 | locus YJL095W, strain BCK1 (second series), stronger effect = lower value 0.995 | locus YJL095W, strain BCK1, stronger effect = lower value 1.01 | locus YJL115W, strain asf1, stronger effect = lower value 1.01 | locus YJL129C, strain trk1, stronger effect = lower value 0.991 | locus YJL134W, strain LCB3, stronger effect = lower value 1.01 | locus YJL154C, strain vps35, stronger effect = lower value 1.01 | locus YJL164C, strain tpk1, stronger effect = lower value 1 | locus YJL166W, strain qcr8, stronger effect = lower value 1 | locus YJL168C, strain set2, stronger effect = lower value 1.01 | locus YJL187C, strain SWE1 (second series), stronger effect = lower value 1.02 | locus YJL187C, strain SWE1, stronger effect = lower value 0.999 | locus YJR043C, strain POL32, stronger effect = lower value 1.04 | locus YJR066W, strain TOR1, stronger effect = lower value 0.961

Source: PubChem BioAssay AID1159580 (chemical genetic matrix, 2015)
